Results published in the supplement of paper PMC3334620.
Whole data set: some 33,000 sequences, median “E-score (-0.5 to 0.5)” near -0.0059, cut for the highest 2% near 0.26. This is one part of a sample in which the highest values are shown more often than they occur.

What follows are sequences tested against T1, Cin5 (UniProt P40917) (assay: PBM E-score (8-mer binding enrichment) (E-score (-0.5 to 0.5)); higher = stronger / more preferred TF binding). Details: protein concentration: 100 nM; construct: GST-full length.
T1 sequence: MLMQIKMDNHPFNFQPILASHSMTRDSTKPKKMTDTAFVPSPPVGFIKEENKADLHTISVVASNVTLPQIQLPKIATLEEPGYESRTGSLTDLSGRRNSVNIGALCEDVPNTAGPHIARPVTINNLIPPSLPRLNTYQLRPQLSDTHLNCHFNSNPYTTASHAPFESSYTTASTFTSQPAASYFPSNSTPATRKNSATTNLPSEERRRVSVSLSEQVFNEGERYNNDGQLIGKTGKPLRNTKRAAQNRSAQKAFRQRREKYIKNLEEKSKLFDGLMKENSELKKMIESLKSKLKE
Summary of the method: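 Yeast transcription factors, full-length or as DNA-binding domains, were expressed with a GST tag using PURExpress in vitro transcription/translation. At about 100-200 nM they were applied to universal all-10-mer Agilent arrays, double-stranded by primer extension on fresh or once-stripped slides. Fluorescent anti-GST detected bound protein, and masliner normalised the scans. E-scores for ungapped eight-base words, pooled with reverse complements, came from the Universal PBM Analysis Suite.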
In the case of CGTCTGAA, the “PBM E-score” value is reported as -0.133.
For ACATGTTA, the “PBM E-score” value was 0.126.
ATACAAAA was tested, and the “PBM E-score” value was 0.28.
With ATTACTAA the “PBM E-score” value was 0.334.
In the case of AATTACGC, the “PBM E-score” value is reported as 0.073.
In the case of CATAACAA, the “PBM E-score” value is reported as 0.252.
For GGATATGA, the “PBM E-score” value was 0.0996.
In the case of CCCCACCC, the “PBM E-score” value is reported as 0.153.
With CCGCGCGC the “PBM E-score” value was 0.0301.
With ACCGGGGC the “PBM E-score” value was -0.136.
For ATCGTAAC, the “PBM E-score” value was 0.0852.
For TCAATGAA, the “PBM E-score” value was 0.159.
In the case of TTATTAAA, the “PBM E-score” value is reported as 0.278.
In the case of GCATAAGC, the “PBM E-score” value is reported as 0.276.
In the case of TATACTGA, the “PBM E-score” value is reported as 0.274.
With AACACTGT the “PBM E-score” value was -0.0444.
With GAAGAACA the “PBM E-score” value was 0.215.
With AAACGCTG the “PBM E-score” value was -0.139.
CAATATTA was tested, and the “PBM E-score” value was 0.275.
ATGTCATA was tested, and the “PBM E-score” value was 0.299.
ACATGGTG was tested, and the “PBM E-score” value was 0.0908.
In the case of CGATATTC, the “PBM E-score” value is reported as 0.0444.
In the case of GTTGCTTA, the “PBM E-score” value is reported as 0.338.
In the case of TAATGACA, the “PBM E-score” value is reported as 0.237.
For CAGCTTAG, the “PBM E-score” value was 0.0588.
TAAGCTGA was tested, and the “PBM E-score” value was 0.267.
In the case of ACTGCCAC, the “PBM E-score” value is reported as -0.012.
CAAGCTGA was tested, and the “PBM E-score” value was 0.233.
For GGTAAGAA, the “PBM E-score” value was 0.011.
For ATTCCGCA, the “PBM E-score” value was -0.0146.
In the case of CGTGATTC, the “PBM E-score” value is reported as -0.0445.
GCAAGCAA was tested, and the “PBM E-score” value was 0.00274.
In the case of ACCGTAAT, the “PBM E-score” value is reported as 0.223.
For ATACTTCA, the “PBM E-score” value was 0.129.
With AAATATTT the “PBM E-score” value was 0.141.
For ATACCTAC, the “PBM E-score” value was 0.046.
For CTATCGAA, the “PBM E-score” value was 0.0827.
With CGCGCTAC the “PBM E-score” value was 0.029.
GATTCTCC was tested, and the “PBM E-score” value was -0.134.
For ACCGGCGC, the “PBM E-score” value was 0.0762.
In the case of AGTACATG, the “PBM E-score” value is reported as 0.118.
With CGGACTTC the “PBM E-score” value was -0.131.
With CTTACACA the “PBM E-score” value was 0.259.
AAATATTC was tested, and the “PBM E-score” value was 0.183.
For CTTAAACC, the “PBM E-score” value was -0.192.
In the case of CTTGCTTA, the “PBM E-score” value is reported as 0.229.
In the case of AATGTCAA, the “PBM E-score” value is reported as 0.176.
TAATGTGA was tested, and the “PBM E-score” value was 0.292.
In the case of ATAGTTTA, the “PBM E-score” value is reported as 0.0429.
With ACAACTTG the “PBM E-score” value was 0.0528.
For GGCAACTA, the “PBM E-score” value was 0.0726.
With AGACGTCA the “PBM E-score” value was -0.00622.
In the case of CAGTAATA, the “PBM E-score” value is reported as 0.254.
CATGTTGC was tested, and the “PBM E-score” value was -0.00801.
In the case of ACATAAAG, the “PBM E-score” value is reported as 0.00631.
With CTTCGCCA the “PBM E-score” value was -0.137.
In the case of GTTCAGTA, the “PBM E-score” value is reported as 0.0391.
With ACCGCGAC the “PBM E-score” value was -0.104.
CCATAAGA was tested, and the “PBM E-score” value was 0.118.
In the case of GATCATAA, the “PBM E-score” value is reported as 0.241.
TTAATTAA was tested, and the “PBM E-score” value was 0.183.
ATATAGTA was tested, and the “PBM E-score” value was 0.235.
In the case of GAATGAGA, the “PBM E-score” value is reported as 0.115.
GAGCCACC was tested, and the “PBM E-score” value was -0.354.
With ATACTCCA the “PBM E-score” value was 0.122.
For CCGATTAA, the “PBM E-score” value was 0.117.
AGGTAAGC was tested, and the “PBM E-score” value was 0.321.
CCTAATTA was tested, and the “PBM E-score” value was 0.0517.
CATATTTA was tested, and the “PBM E-score” value was 0.157.
In the case of CGTCTCTA, the “PBM E-score” value is reported as -0.21.
In the case of AAAGCGCA, the “PBM E-score” value is reported as -0.0252.
In the case of CAAGCCTA, the “PBM E-score” value is reported as -0.16.
With AAACTAAT the “PBM E-score” value was 0.312.
With GTAGATTA the “PBM E-score” value was 0.232.
With GCAACTCA the “PBM E-score” value was 0.00079.
With ATAACTAA the “PBM E-score” value was 0.141.
With ACGTGGAA the “PBM E-score” value was -0.00812.
For CCAATATA, the “PBM E-score” value was 0.0434.
With AGAACCTG the “PBM E-score” value was -0.127.
TGGAACAA was tested, and the “PBM E-score” value was 0.0669.
With AACGCCAA the “PBM E-score” value was -0.0074.
For GGCTCCAA, the “PBM E-score” value was -0.169.
With GTTCGTAA the “PBM E-score” value was 0.153.
In the case of CATTATAC, the “PBM E-score” value is reported as 0.287.
With AAATAAGT the “PBM E-score” value was 0.12.
GAACAGAC was tested, and the “PBM E-score” value was 0.0587.
With TTATAAAA the “PBM E-score” value was 0.289.
With AATCCGGA the “PBM E-score” value was 0.234.
For AATTATTA, the “PBM E-score” value was 0.242.
For GAATATTA, the “PBM E-score” value was 0.274.
In the case of GCATTATA, the “PBM E-score” value is reported as 0.152.
With TATAACAA the “PBM E-score” value was 0.295.
In the case of ATACAACA, the “PBM E-score” value is reported as 0.272.
For AGTATTAT, the “PBM E-score” value was 0.0851.
TAAGGCAA was tested, and the “PBM E-score” value was 0.0779.
For CCTGCAGC, the “PBM E-score” value was -0.0691.
With ATTACCTG the “PBM E-score” value was 0.113.
CCTTAGGA was tested, and the “PBM E-score” value was 0.0118.
In the case of ACATTCAC, the “PBM E-score” value is reported as 0.093.
In the case of AGCAGCAG, the “PBM E-score” value is reported as -0.0447.
With ATGTATTC the “PBM E-score” value was 0.104.
In the case of AACACTCA, the “PBM E-score” value is reported as 0.182.
CCATATTA was tested, and the “PBM E-score” value was 0.169.
In the case of GTATTAAA, the “PBM E-score” value is reported as 0.149.
For ATGTAAGC, the “PBM E-score” value was 0.431.
In the case of CGGGCCTA, the “PBM E-score” value is reported as -0.236.
CCATTACG was tested, and the “PBM E-score” value was 0.0601.
GGGACATA was tested, and the “PBM E-score” value was 0.0818.
With CTACACCA the “PBM E-score” value was -0.00077.
For AGACCTTC, the “PBM E-score” value was -0.134.
GCCTCCGC was tested, and the “PBM E-score” value was -0.203.
ATCCCTAA was tested, and the “PBM E-score” value was -0.19.
GTGTAAGA was tested, and the “PBM E-score” value was 0.0309.
GGGGTTAA was tested, and the “PBM E-score” value was -0.0418.
With CCTGGACG the “PBM E-score” value was -0.179.
ATTATGCA was tested, and the “PBM E-score” value was 0.118.
ACCTACGT was tested, and the “PBM E-score” value was 0.0549.
In the case of ATTTTACG, the “PBM E-score” value is reported as 0.271.
ATCCGCGG was tested, and the “PBM E-score” value was 0.271.
GCACTTAC was tested, and the “PBM E-score” value was 0.112.
In the case of GGGCGGTA, the “PBM E-score” value is reported as -0.169.
For ATAGCCAC, the “PBM E-score” value was -0.0146.
GGTATTAA was tested, and the “PBM E-score” value was 0.064.
With AATTCGCT the “PBM E-score” value was 0.325.
AAAAGCTG was tested, and the “PBM E-score” value was -0.148.
In the case of AACCCCTT, the “PBM E-score” value is reported as -0.0504.
With ACAATACC the “PBM E-score” value was 0.278.
GAGTGCGA was tested, and the “PBM E-score” value was -0.11.
With ATGATTCG the “PBM E-score” value was 0.053.
With ATTTCTCG the “PBM E-score” value was 0.313.
ACAAATTG was tested, and the “PBM E-score” value was 0.248.
In the case of ATAGCTTA, the “PBM E-score” value is reported as 0.154.
In the case of GAGTGCTA, the “PBM E-score” value is reported as 0.0563.
In the case of CATTAACG, the “PBM E-score” value is reported as 0.0883.
In the case of GAAATTAA, the “PBM E-score” value is reported as 0.273.
CATGCTGA was tested, and the “PBM E-score” value was 0.181.
ATGCTTTA was tested, and the “PBM E-score” value was -0.0364.
In the case of ACAACATC, the “PBM E-score” value is reported as 0.0575.
In the case of CTAAATTA, the “PBM E-score” value is reported as 0.258.
In the case of CTCCGCTA, the “PBM E-score” value is reported as -0.116.
CTGCGAGA was tested, and the “PBM E-score” value was -0.332.
In the case of ACATTATC, the “PBM E-score” value is reported as 0.289.
ATAAATAA was tested, and the “PBM E-score” value was 0.321.
ATTCATTG was tested, and the “PBM E-score” value was 0.116.
For AGCCTTAG, the “PBM E-score” value was -0.197.
For CGTCCTCC, the “PBM E-score” value was -0.139.
GGGAATCA was tested, and the “PBM E-score” value was -0.0779.
ACTATGTC was tested, and the “PBM E-score” value was -0.0438.
CCCGTAAC was tested, and the “PBM E-score” value was -0.0624.
AGCTTACC was tested, and the “PBM E-score” value was 0.226.
In the case of AATATATA, the “PBM E-score” value is reported as 0.18.
ATTCCGCC was tested, and the “PBM E-score” value was 0.215.
GTTACAAA was tested, and the “PBM E-score” value was 0.184.
In the case of AGTGAACT, the “PBM E-score” value is reported as 0.035.
In the case of ACGTCGAT, the “PBM E-score” value is reported as 0.105.
For TACCGGTA, the “PBM E-score” value was 0.0137.
ATTGTTAG was tested, and the “PBM E-score” value was 0.109.
TATAGTAA was tested, and the “PBM E-score” value was 0.324.
For GATGACAA, the “PBM E-score” value was 0.27.
With AAATGGAA the “PBM E-score” value was 0.0906.
CCCTCGGC was tested, and the “PBM E-score” value was -0.217.
ACCTATTA was tested, and the “PBM E-score” value was 0.267.
For CGGAGACC, the “PBM E-score” value was -0.167.
GACCGCGA was tested, and the “PBM E-score” value was -0.129.
For AGCCAGTA, the “PBM E-score” value was -0.0197.
In the case of GACATAAC, the “PBM E-score” value is reported as 0.276.
In the case of AAGGCCCT, the “PBM E-score” value is reported as -0.136.
TATGGTAA was tested, and the “PBM E-score” value was 0.288.
CCGGAGTC was tested, and the “PBM E-score” value was 0.014.
For CAATTCCC, the “PBM E-score” value was 0.112.
For ATATACTA, the “PBM E-score” value was 0.318.
ATTAGTTG was tested, and the “PBM E-score” value was 0.241.
